Laboratory results from PubChem BioAssay (Tox21).
Unmarked numbers belong to inactive results. Results filed as inconclusive are left out. A call without a number means that no potency is given here. Calls of active or inactive are those of the source. Unless noted, calls follow the shape of the full dose curve.

Experiments:
[1] = Nuclear factor erythroid 2-related factor 2/antioxidant responsive element (Nrf2/ARE) small molecule agonists: qHTS cell viability counter screen in human keratinocytes (AID 1919968; active = well fitted curve in the direction sought with a large enough effect in the repeat runs; an effect the other way counts as inactive or inconclusive; also: nearly all actives have a fitted effect of over 55% in size)
Method in brief: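 Fluorescence read-out from CellTiter-Fluor after 1 h at 37 C. Wells held HaCaT-derived ARE-luciferase reporter cells (1,500/well) treated 23 h with DMSO-dissolved compounds. Run in the same wells as the luciferase agonist read.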

[2] = Nuclear factor erythroid 2-related factor 2/antioxidant responsive element (Nrf2/ARE) small molecule agonists: luciferase reporter gene qHTS assay in human keratinocytes (AID 1919969); also: nearly all actives have a fitted effect of over 35% in size; also: potency is read from the fitted curve at half-maximal effect
[3] = biological target: Gonadotropin-releasing hormone receptor (Homo sapiens) (UniProt P30968); assay: Human gonadotropin-releasing hormone receptor (GnRHR) small molecule agonists, calcium flux assay in GnRHR-HEK293 cells (AID 1920063); also: nearly all actives have a fitted effect of over 35% in size
Method in brief: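 Calcium-dye fluorescence, Ex/Em=480/540, recorded every 1 sec over 3 min after compound addition to GnRHR-HEK293 cells. Cells had been seeded 18 hours earlier and dye-loaded for 1 hour at 37 C. Fifteen concentrations, triplicates.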

[4] = biological target: KiSS-1 receptor (Homo sapiens) (UniProt Q969F8); assay: Human kisspeptin (KISS1R) small molecule agonists, calcium flux assay in KISS1R-HEK293 cells (AID 1920064; active = well fitted curve in the direction sought with a large enough effect in the repeat runs; an effect the other way counts as inactive or inconclusive)
Method in brief: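 Calcium flux read-out: kinetic fluorescence at Ex/Em=480/540, 1 s intervals over 3 min, after pin-tool compound addition to dye-loaded KISS1R-HEK293 cells. Fifteen concentrations, triplicates.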

[5] = G protein-coupled receptor (GPCR) small molecule agonists, calcium flux assay: HEK293 wild type cell line counter screen (AID 1920065)
Method in brief: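 Agonist mode; 18 h seeding at 37 C, 1 h dye load at 37 C; compounds pinned from DMSO, ATP as positive control; kinetic fluorescence 480/540 nm, 3 min, 1 s reads; 15 concentrations, triplicate.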

[6] = p53 small molecule agonists, cell-based qHTS assay with human liver microsomes (AID 1963577)
Method in brief: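 Compounds act here after metabolic activation: human liver microsomes and NADPH, both at 0.5 mg/mL final, were co-added to p53RE-bla cells. Incubation ran 16 h at 37 C, followed by LiveBLAzer detection.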

[7] = p53 small molecule agonists, cell-based qHTS assay with human liver microsomes: qHTS cell viability counter screen (AID 1963579); also: nearly all actives have a fitted effect of over 45% in size
Method in brief: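 Cells carrying the p53 response-element beta-lactamase reporter are treated for 16 h at 37 C with test compounds in the presence of human liver microsomes and NADPH (both 0.5 mg/mL final); ATP-based CellTiter-Glo luminescence then reports viability.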

[8] = p53 small molecule agonists, cell-based qHTS assay with rat liver microsomes: qHTS cell viability counter screen (AID 1963580); also: nearly all actives have a fitted effect of over 45% in size
Method in brief: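 After the beta-lactamase ratio was read, CellTiter-Glo was added to the same wells and luminescence measured at 30 min; cells had been treated 16 h at 37 C with compounds, rat liver microsomes and NADPH (0.5 mg/mL final each).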

[9] = p53 small molecule agonists, cell-based qHTS assay: qHTS cell viability counter screen (AID 1963581); also: nearly all actives have a fitted effect of over 45% in size
Method in brief: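 Cytotoxicity read-out: ATP-based luminescence (CellTiter-Glo, 30 min RT) measured in the same wells as the p53 reporter assay, HCT-116 p53RE-bla cells, 16 h compound exposure at 37 C.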

[10] = p53 small molecule agonists, cell-based qHTS assay (AID 1963582; active = well fitted activation curve with a large enough effect in the signal ratio in the repeat runs, not every such curve was filed as active; the % refers to the signal ratio)
Method in brief: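 Fluorescence intensity read-out of a beta-lactamase reporter under a p53 response element. Cells were exposed to DMSO-dissolved compounds for 16 h at 37 C, then developed with FRET substrate for 2 h at RT.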

[11] = cAMP Responsive Elements (CRE) small molecule agonists, cell-based qHTS assay (AID 1963590)
Method in brief: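 Beta-lactamase reporter readout: LiveBLAzer B/G FRET substrate, 2 h at room temperature, added after 3 h compound treatment of CRE-bla HEK 293T cells at 37 C/5% CO2.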

[12] = cAMP Responsive Elements (CRE) small molecule antagonists, cell-based qHTS assay (AID 1963591; active = well fitted inhibition curve with a large enough effect in the signal ratio in the repeat runs, not every such curve was filed as active; the % refers to the signal ratio)
Method in brief: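 HEK293T CRE-bla; 18 h preincubation; compound pin-transfer; NKH477 0.25 uM final, 3 h, 37 C; LiveBLAzer FRET substrate 2 h RT.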

[13] = biological target: Beta-2 adrenergic receptor (Homo sapiens) (UniProt P07550); assay: Adrenergic beta2 receptor (ADRB2) small molecule antagonists, cell-based qHTS assay (AID 1963592); also: series mostly up to about 92 µM; nearly all actives have a fitted effect of over 50% in size
Method in brief: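 Assay format: CHO-ADRB2 cells, 18-20hr seeding at 37C/5% CO2, then compound plus 1nM isoproterenol agonist mix for 0.5hr RT. Homogeneous time-resolved fluorescence cAMP detection after 1hr, expressed as 665/615 nm ratio.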

[14] = biological target: D(2) dopamine receptor (Homo sapiens) (UniProt P14416); assay: Dopamine D2 receptor (DRD2) small molecule antagonists, cell-based qHTS assay (AID 1963595; active = well fitted inhibition curve with a large enough effect in the signal ratio in the repeat runs, with a control signal flat; the % refers to the signal ratio; also: potency is read from the fitted curve at half-maximal effect)
Method in brief: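 Stable D2 receptor HEK293 line, 24 h after seeding. Compound preincubated 10 min, then quinpirole (12 nM) with forskolin analogue NKH477 (200 nM), 30 min, room temperature. Detection by time-resolved FRET of cAMP.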

[15] = biological target: 5-hydroxytryptamine receptor 2A (Homo sapiens) (UniProt P28223); assay: 5-hydroxytryptamine receptor 2A (HTR2A) small molecule antagonists, cell-based qHTS assay (AID 1963586); also: nearly all actives have a fitted effect of over 45% in size
Method in brief: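 CHO cells stably expressing human HTR2A were plated for 18 h at 37 C, then loaded with calcium dye for 1 h. Compounds were preincubated 5 min at room temperature before DOI (4 nM solution) was added. Kinetic fluorescence was read for 3 min.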

[16] = biological target: 5-hydroxytryptamine receptor 2A (Homo sapiens) (UniProt P28223); assay: 5-hydroxytryptamine receptor 2A (HTR2A) small molecule agonists, cell-based qHTS assay (AID 1963587); also: nearly all actives have a fitted effect of over 30% in size
Method in brief: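 CHO cells stably expressing human HTR2A, plated 18 h, loaded with calcium dye 1 h at 37 C. Agonist mode: compounds added and intracellular calcium fluorescence recorded kinetically for 2 min at 1 sec intervals.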

[17] = biological target: Muscarinic acetylcholine receptor M1 (Homo sapiens) (UniProt P11229); assay: Cholinergic receptor muscarinic 1 (CHRM1) small molecule antagonists, cell-based qHTS assay (AID 1963588); also: nearly all actives have a fitted effect of over 40% in size
Method in brief: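 Compounds were tested at 15 concentrations in three independent runs. Dye-loaded CHRM1-CHO cells were exposed 5 min at room temperature before stimulation by acetylcholine added at 50nM. Intracellular calcium was read kinetically on FDSS for 3 min.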

[18] = biological target: Muscarinic acetylcholine receptor M1 (Homo sapiens) (UniProt P11229); assay: Cholinergic receptor muscarinic 1 (CHRM1) small molecule agonists, cell-based qHTS assay (AID 1963589); also: nearly all actives have a fitted effect of over 35% in size
Method in brief: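 Calcium flux read-out: kinetic fluorescence at 1 sec intervals after pin-tool compound addition to dye-loaded CHRM1-CHO cells (human M1). Agonist mode; 15 concentrations tested in triplicate independent runs.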

[19] = biological target: D(2) dopamine receptor (Homo sapiens) (UniProt P14416); assay: Dopamine D2 receptor (DRD2) small molecule agonists, cell-based qHTS assay (AID 1963594); also: nearly all actives have a fitted effect of over 35% in size; also: potency is read from the fitted curve at half-maximal effect
Method in brief: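 HEK293 cells stably expressing human DRD2, pre-treated with PDE inhibitor Ro20-1724 (0.1 mM final) and compound 10 min at room temperature, then stimulated with NKH477 (200nM […]) for 30 min. cAMP read by HTRF (665/620 nm).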

D(2) dopamine receptor (Homo sapiens), sequence (P14416 whole entry, looked up): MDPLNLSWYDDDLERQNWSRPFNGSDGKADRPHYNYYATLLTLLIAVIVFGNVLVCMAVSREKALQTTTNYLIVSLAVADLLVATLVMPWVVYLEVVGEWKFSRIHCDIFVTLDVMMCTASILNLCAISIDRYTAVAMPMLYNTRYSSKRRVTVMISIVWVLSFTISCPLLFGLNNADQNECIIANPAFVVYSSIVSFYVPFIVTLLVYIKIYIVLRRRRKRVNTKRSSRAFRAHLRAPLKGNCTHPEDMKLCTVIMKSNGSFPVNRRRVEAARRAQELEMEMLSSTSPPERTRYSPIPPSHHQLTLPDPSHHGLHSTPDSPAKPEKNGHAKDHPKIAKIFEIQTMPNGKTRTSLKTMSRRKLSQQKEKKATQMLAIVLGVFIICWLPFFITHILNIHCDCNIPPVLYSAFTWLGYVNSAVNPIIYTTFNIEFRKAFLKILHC
5-hydroxytryptamine receptor 2A (Homo sapiens), sequence (P28223 whole entry, looked up): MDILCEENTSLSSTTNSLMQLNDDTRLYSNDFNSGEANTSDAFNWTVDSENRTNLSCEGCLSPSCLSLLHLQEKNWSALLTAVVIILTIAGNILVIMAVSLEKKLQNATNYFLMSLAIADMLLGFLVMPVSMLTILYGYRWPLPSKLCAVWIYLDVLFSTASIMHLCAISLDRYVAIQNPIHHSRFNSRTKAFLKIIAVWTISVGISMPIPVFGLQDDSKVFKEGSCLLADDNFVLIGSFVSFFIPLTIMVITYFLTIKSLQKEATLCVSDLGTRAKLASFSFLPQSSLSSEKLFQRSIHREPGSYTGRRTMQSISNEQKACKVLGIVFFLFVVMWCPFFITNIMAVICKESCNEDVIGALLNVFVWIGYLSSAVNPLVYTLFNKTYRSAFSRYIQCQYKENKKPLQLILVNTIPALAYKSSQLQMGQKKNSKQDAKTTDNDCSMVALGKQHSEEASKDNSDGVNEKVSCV
Gonadotropin-releasing hormone receptor (Homo sapiens), sequence (P30968 whole entry, looked up): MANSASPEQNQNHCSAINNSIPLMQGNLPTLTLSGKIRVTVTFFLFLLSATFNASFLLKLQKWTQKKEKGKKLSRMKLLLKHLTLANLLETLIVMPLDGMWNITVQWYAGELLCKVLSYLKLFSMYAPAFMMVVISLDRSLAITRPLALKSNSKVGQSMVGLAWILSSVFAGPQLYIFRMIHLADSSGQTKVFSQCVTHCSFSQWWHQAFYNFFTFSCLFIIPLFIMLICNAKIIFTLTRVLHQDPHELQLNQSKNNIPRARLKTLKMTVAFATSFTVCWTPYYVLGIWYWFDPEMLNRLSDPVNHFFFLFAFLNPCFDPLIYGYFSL
Muscarinic acetylcholine receptor M1 (Homo sapiens), sequence (P11229 whole entry, looked up): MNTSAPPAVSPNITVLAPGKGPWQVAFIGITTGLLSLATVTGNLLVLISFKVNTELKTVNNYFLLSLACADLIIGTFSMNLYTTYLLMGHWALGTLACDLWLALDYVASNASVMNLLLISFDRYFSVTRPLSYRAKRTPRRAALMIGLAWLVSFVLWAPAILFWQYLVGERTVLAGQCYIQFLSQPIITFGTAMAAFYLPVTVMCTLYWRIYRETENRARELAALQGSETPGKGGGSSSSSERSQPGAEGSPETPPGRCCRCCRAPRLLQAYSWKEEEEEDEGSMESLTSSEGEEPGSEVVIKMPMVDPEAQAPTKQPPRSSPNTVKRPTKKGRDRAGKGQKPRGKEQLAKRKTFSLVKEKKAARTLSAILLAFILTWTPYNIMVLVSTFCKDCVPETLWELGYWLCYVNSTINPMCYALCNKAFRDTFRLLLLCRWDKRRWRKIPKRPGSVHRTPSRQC
KiSS-1 receptor (Homo sapiens), sequence (Q969F8 whole entry, looked up): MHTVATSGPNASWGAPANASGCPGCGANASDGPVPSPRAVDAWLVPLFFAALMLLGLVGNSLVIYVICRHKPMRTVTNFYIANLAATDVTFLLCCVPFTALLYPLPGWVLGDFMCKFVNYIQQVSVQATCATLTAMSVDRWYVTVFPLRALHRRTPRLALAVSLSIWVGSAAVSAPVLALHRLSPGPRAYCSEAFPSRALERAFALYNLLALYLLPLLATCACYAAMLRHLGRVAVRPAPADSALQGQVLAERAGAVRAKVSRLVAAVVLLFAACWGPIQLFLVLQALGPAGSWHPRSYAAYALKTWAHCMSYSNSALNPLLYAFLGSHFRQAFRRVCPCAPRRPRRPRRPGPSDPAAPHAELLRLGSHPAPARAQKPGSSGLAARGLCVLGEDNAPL
Beta-2 adrenergic receptor (Homo sapiens), sequence (P07550 whole entry, looked up): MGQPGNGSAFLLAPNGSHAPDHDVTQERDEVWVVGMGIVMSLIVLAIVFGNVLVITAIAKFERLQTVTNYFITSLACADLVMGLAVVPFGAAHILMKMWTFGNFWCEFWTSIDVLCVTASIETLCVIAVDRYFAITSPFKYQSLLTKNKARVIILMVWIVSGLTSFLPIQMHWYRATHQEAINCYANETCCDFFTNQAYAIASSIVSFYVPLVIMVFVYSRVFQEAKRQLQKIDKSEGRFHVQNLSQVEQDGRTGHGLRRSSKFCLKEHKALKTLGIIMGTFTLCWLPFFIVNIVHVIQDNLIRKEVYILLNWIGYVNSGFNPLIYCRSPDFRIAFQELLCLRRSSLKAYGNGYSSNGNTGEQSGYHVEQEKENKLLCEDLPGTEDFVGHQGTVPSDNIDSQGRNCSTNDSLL

Structure (SMILES): OC(CCCN1CCCCC1)(c1ccccc1)c1ccccc1
- Potency [1]: inactive
- Potency [2]: inactive
- Potency [3]: inactive
- outcome [4]: inactive
- outcome [5]: inactive
- Potency [6]: inactive
- Potency [7]: inactive
- Potency [8]: inactive
- Potency [9]: inactive
- Potency [10]: inactive
- Potency [11]: inactive
- Potency [12]: inactive
- Potency [13]: inactive
- Potency [14]: 5.96 µM (active)

Structure (SMILES): CC1(C)CCC(C)(C)c2cc(NC(=O)c3ccc(C(=O)O)cc3)ccc21
- Potency [1]: inactive
- Potency [2]: inactive
- Potency [3]: inactive
- outcome [4]: inactive
- outcome [5]: inactive
- Potency [6]: inactive
- Potency [7]: inactive
- Potency [8]: inactive
- Potency [9]: inactive
- Potency [10]: inactive
- Potency [15]: inactive
- Potency [16]: inactive
- Potency [17]: inactive
- Potency [18]: inactive
- Potency [13]: inactive
- Potency [19]: 1.06 µM (active)
- Potency [14]: inactive

Structure (SMILES): CCCCCN(CCCOC)C(=O)C(CCC(=O)O)NC(=O)c1ccc(Cl)c(Cl)c1 (stereo not given)
- Potency [1]: inactive
- Potency [2]: inactive
- Potency [3]: inactive
- outcome [4]: inactive
- outcome [5]: inactive
- Potency [6]: inactive
- Potency [7]: inactive
- Potency [8]: inactive
- Potency [9]: inactive
- Potency [10]: inactive
- Potency [15]: inactive
- Potency [16]: inactive
- Potency [17]: inactive
- Potency [18]: inactive
- Potency [13]: inactive
- Potency [19]: inactive
- Potency [14]: inactive

Structure (SMILES): C[N+](C)(C)CC(O)CC(=O)[O-] (stereo not given)
- Potency [1]: inactive
- Potency [2]: inactive
- Potency [3]: inactive
- outcome [4]: inactive
- outcome [5]: inactive
- Potency [6]: inactive
- Potency [7]: inactive
- Potency [8]: inactive
- Potency [9]: inactive
- Potency [10]: inactive
- Potency [11]: inactive
- Potency [12]: inactive
- Potency [13]: inactive
- Potency [19]: inactive

Structure (SMILES): C=CC/C=C/C
- Potency [1]: inactive
- Potency [2]: inactive
- Potency [3]: inactive
- outcome [4]: inactive
- outcome [5]: inactive
- Potency [6]: inactive
- Potency [7]: inactive
- Potency [8]: inactive
- Potency [9]: inactive
- Potency [15]: inactive
- Potency [16]: inactive
- Potency [17]: inactive
- Potency [18]: inactive
- Potency [11]: inactive
- Potency [12]: inactive
- Potency [13]: inactive
- Potency [19]: inactive
- Potency [14]: inactive

Structure (SMILES): CCCCOC(=O)/C=C\C(=O)OCCCC
- Potency [1]: inactive
- Potency [2]: 25.2 µM (active)
- Potency [3]: inactive
- outcome [4]: inactive
- outcome [5]: inactive
- Potency [6]: inactive
- Potency [7]: inactive
- Potency [8]: inactive
- Potency [9]: inactive
- Potency [10]: inactive
- Potency [15]: inactive
- Potency [17]: inactive
- Potency [18]: inactive
- Potency [11]: inactive
- Potency [12]: inactive
- Potency [13]: inactive
- Potency [19]: inactive
- Potency [14]: inactive

Structure (SMILES): C[C@]12C=CC(=O)C=C1[C@@H](F)C[C@@H]1[C@@H]2[C@@H](O)C[C@@]2(C)[C@H]1CC[C@]2(O)C(=O)CO
- Potency [1]: inactive
- Potency [2]: inactive
- Potency [3]: inactive
- outcome [4]: inactive
- outcome [5]: inactive
- Potency [6]: inactive
- Potency [7]: inactive
- Potency [8]: inactive
- Potency [9]: inactive
- Potency [10]: inactive
- Potency [15]: inactive
- Potency [17]: inactive
- Potency [18]: inactive
- Potency [12]: inactive
- Potency [13]: inactive
- Potency [19]: inactive
- Potency [14]: inactive
